Assay results reported in PubChem BioAssay.
Several values for one entry are separate records, joined by “and”; a condition that tells them apart may be missing. Identical values can stand only once. Some compounds were tested as several samples or in several runs, with calls that do not always agree. Activity calls are given as the source filed them. No stated cut-off is given here; in the data, active means inhibition above about 80%; inactive means the rest.

Assay: LFS_MB_P medulloblastoma growth inhibition, cell-based, chromothripsis tumors, cisplatin or BGB combos (AID 1671449);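 further: cells exposed for 96 hours; 0% = vehicle DMSO and 100% = killing by high DMSO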
Details: LFS_MB_P medulloblastoma cells, at 0.5 µM, stronger effect = higher value

**Q.** Which inhibition does the source give for `COc1ccccc1S(=O)(=O)Nc1ccc2c(c1)CN(C)C(=O)N2` here?
**A.** -27% (inactive)

**Q.** For `Cc1cc(C#N)cc(C)c1Oc1nc(Nc2ccc(C#N)cc2)nc(N)c1Br`, which inhibition is on record?
**A.** -6.54% (inactive)

**Q.** For `Nc1ncn(C2OC(CO)C(O)C2O)c(=O)n1` (stereo not drawn), which inhibition is on record?
**A.** -5.82% (inactive)

**Q.** Which inhibition does the source give for `Cc1cc(C)c(Nc2ccnc(Nc3ccc(C#N)cc3)n2)c(C)c1` here?
**A.** -1.98% (inactive)

**Q.** For `COc1ccc(CC(N)C(=O)NC2C(CO)OC(n3cnc4c(N(C)C)ncnc43)C2O)cc1` (stereo not drawn), which inhibition is on record?
**A.** -25.1% (inactive) and 6.28% (inactive)

**Q.** With `O=c1ccn(C2OC(CO)C(O)C2O)c(=O)[nH]1` (stereo not drawn) as the compound, how does the inhibition read?
**A.** -8.26% (inactive) and 22% (inactive)

**Q.** With `CC=C1NC(=O)C2CSSCCC=CC(CC(=O)NC(C(C)C)C(=O)N2)OC(=O)C(C(C)C)NC1=O` (stereo not drawn) as the compound, how does the inhibition read?
**A.** -10.7% (inactive) and 88% (active)

**Q.** Which inhibition does the source give for `CN(C)CC(=O)Nc1ccc2[nH]c(=O)c3ccccc3c2c1` here?
**A.** -18.5% (inactive) and -17% (inactive) and -7.46% (inactive)

**Q.** For `CC1OC(n2cc(F)c(=O)[nH]c2=O)C(O)C1O` (stereo not drawn), which inhibition is on record?
**A.** -9.42% (inactive)

**Q.** For `Nc1ccn(C2OC(CO)C(O)C2(F)F)c(=O)n1` (stereo not drawn), which inhibition is on record?
**A.** 12.8% (inactive) and -24.1% (inactive) and -14.5% (inactive)

**Q.** Which inhibition does the source give for `Cc1cn(C2CC(N=[N+]=[N-])C(CO)O2)c(=O)[nH]c1=O` (stereo not drawn) here?
**A.** -14.1% (inactive) and -29.8% (inactive)

**Q.** Which inhibition does the source give for `CC(C=CC(=O)NO)=CC(C)C(=O)c1ccc(N(C)C)cc1` (stereo not drawn) here?
**A.** 124% (active)

**Q.** Which inhibition does the source give for `NC(=S)NN=Cc1ncccc1N` here?
**A.** -16.7% (inactive)

**Q.** With `CC(C)(C#N)c1ccc(N2C(=O)OCc3cnc4ccc(-c5cnc6ccccc6c5)cc4c32)cc1` as the compound, how does the inhibition read?
**A.** -21.4% (inactive)

**Q.** For `CC1CN(c2c(F)c(N)c3c(=O)c(C(=O)O)cn(C4CC4)c3c2F)CC(C)N1` (stereo not drawn), which inhibition is on record?
**A.** -8.35% (inactive)

**Q.** For `CCCCN(Cc1ccc(C(=O)NO)cc1)C(=O)Nc1ccccc1`, which inhibition is on record?
**A.** -20% (inactive) and -3.97% (inactive)

**Q.** With `O=c1[nH]cnc2c1ncn2C1OC(CO)C(O)C1O` (stereo not drawn) as the compound, how does the inhibition read?
**A.** -10.7% (inactive) and -25.9% (inactive)

**Q.** For `Cc1cc(C=CC#N)cc(C)c1Nc1ccnc(Nc2ccc(C#N)cc2)n1`, which inhibition is on record?
**A.** -21.9% (inactive)

**Q.** Which inhibition does the source give for `CC(Oc1cc(-c2cnn(C3CCNCC3)c2)cnc1N)c1c(Cl)ccc(F)c1Cl` (stereo not drawn) here?
**A.** -14.5% (inactive)

**Q.** For `O=C(O)c1cc2cccc([N+](=O)[O-])c2[nH]1`, which inhibition is on record?
**A.** -23.9% (inactive)

**Q.** Which inhibition does the source give for `O=c1[nH]c(=O)n(C2CC(O)C(CO)O2)cc1I` (stereo not drawn) here?
**A.** 4.71% (inactive)

Same assay, conditions: LFS_MB_P medulloblastoma cells, measured here: combination with BGB IC20, at 0.005 µM

**Q.** With `COc1ccccc1S(=O)(=O)Nc1ccc2c(c1)CN(C)C(=O)N2` as the compound, how does the inhibition read?
**A.** -35.7%

**Q.** With `Cc1cc(C#N)cc(C)c1Oc1nc(Nc2ccc(C#N)cc2)nc(N)c1Br` as the compound, how does the inhibition read?
**A.** -10%

**Q.** With `Nc1ncn(C2OC(CO)C(O)C2O)c(=O)n1` (stereo not drawn) as the compound, how does the inhibition read?
**A.** 12.2%

**Q.** With `Cc1cc(C)c(Nc2ccnc(Nc3ccc(C#N)cc3)n2)c(C)c1` as the compound, how does the inhibition read?
**A.** -30.5%

**Q.** Which inhibition does the source give for `COc1ccc(CC(N)C(=O)NC2C(CO)OC(n3cnc4c(N(C)C)ncnc43)C2O)cc1` (stereo not drawn) here?
**A.** 7.23% and -8.63%

**Q.** Which inhibition does the source give for `O=c1ccn(C2OC(CO)C(O)C2O)c(=O)[nH]1` (stereo not drawn) here?
**A.** 10.5% and -21.6%

**Q.** With `CC=C1NC(=O)C2CSSCCC=CC(CC(=O)NC(C(C)C)C(=O)N2)OC(=O)C(C(C)C)NC1=O` (stereo not drawn) as the compound, how does the inhibition read?
**A.** 24.5% and 60%

**Q.** Which inhibition does the source give for `CN(C)CC(=O)Nc1ccc2[nH]c(=O)c3ccccc3c2c1` here?
**A.** 12.4% and -8.96% and -31.5%

**Q.** For `CC1OC(n2cc(F)c(=O)[nH]c2=O)C(O)C1O` (stereo not drawn), which inhibition is on record?
**A.** -7.8%

**Q.** Which inhibition does the source give for `Nc1ccn(C2OC(CO)C(O)C2(F)F)c(=O)n1` (stereo not drawn) here?
**A.** -8.46% and 7.63% and 14%

**Q.** With `Cc1cn(C2CC(N=[N+]=[N-])C(CO)O2)c(=O)[nH]c1=O` (stereo not drawn) as the compound, how does the inhibition read?
**A.** -13.1% and -7.61%

**Q.** Which inhibition does the source give for `CC(C=CC(=O)NO)=CC(C)C(=O)c1ccc(N(C)C)cc1` (stereo not drawn) here?
**A.** -30%

**Q.** With `NC(=S)NN=Cc1ncccc1N` as the compound, how does the inhibition read?
**A.** -2.55%

**Q.** For `CC(C)(C#N)c1ccc(N2C(=O)OCc3cnc4ccc(-c5cnc6ccccc6c5)cc4c32)cc1`, which inhibition is on record?
**A.** -11.2%

**Q.** With `CC1CN(c2c(F)c(N)c3c(=O)c(C(=O)O)cn(C4CC4)c3c2F)CC(C)N1` (stereo not drawn) as the compound, how does the inhibition read?
**A.** -4.46%

**Q.** For `CCCCN(Cc1ccc(C(=O)NO)cc1)C(=O)Nc1ccccc1`, which inhibition is on record?
**A.** -3.67% and 7.55%

**Q.** With `O=c1[nH]cnc2c1ncn2C1OC(CO)C(O)C1O` (stereo not drawn) as the compound, how does the inhibition read?
**A.** -29.2% and -10.3%

**Q.** For `Cc1cc(C=CC#N)cc(C)c1Nc1ccnc(Nc2ccc(C#N)cc2)n1`, which inhibition is on record?
**A.** -35.7%

**Q.** For `CC(Oc1cc(-c2cnn(C3CCNCC3)c2)cnc1N)c1c(Cl)ccc(F)c1Cl` (stereo not drawn), which inhibition is on record?
**A.** -15.8%

**Q.** For `O=C(O)c1cc2cccc([N+](=O)[O-])c2[nH]1`, which inhibition is on record?
**A.** -6.46%

**Q.** Which inhibition does the source give for `O=c1[nH]c(=O)n(C2CC(O)C(CO)O2)cc1I` (stereo not drawn) here?
**A.** 8.42%

Same assay, conditions: LFS_MB_P medulloblastoma cells, measured here: combination with BGB IC40, at 0.005 µM

**Q.** Which inhibition does the source give for `COc1ccccc1S(=O)(=O)Nc1ccc2c(c1)CN(C)C(=O)N2` here?
**A.** -46.6%

**Q.** For `Cc1cc(C#N)cc(C)c1Oc1nc(Nc2ccc(C#N)cc2)nc(N)c1Br`, which inhibition is on record?
**A.** -30.6%

**Q.** With `Nc1ncn(C2OC(CO)C(O)C2O)c(=O)n1` (stereo not drawn) as the compound, how does the inhibition read?
**A.** 6.88%

**Q.** Which inhibition does the source give for `Cc1cc(C)c(Nc2ccnc(Nc3ccc(C#N)cc3)n2)c(C)c1` here?
**A.** -59.6%

**Q.** With `COc1ccc(CC(N)C(=O)NC2C(CO)OC(n3cnc4c(N(C)C)ncnc43)C2O)cc1` (stereo not drawn) as the compound, how does the inhibition read?
**A.** -30.8% and -22.1%

**Q.** Which inhibition does the source give for `O=c1ccn(C2OC(CO)C(O)C2O)c(=O)[nH]1` (stereo not drawn) here?
**A.** 8.95% and -30.9%

**Q.** With `CC=C1NC(=O)C2CSSCCC=CC(CC(=O)NC(C(C)C)C(=O)N2)OC(=O)C(C(C)C)NC1=O` (stereo not drawn) as the compound, how does the inhibition read?
**A.** 2.54% and 37.2%

**Q.** For `CN(C)CC(=O)Nc1ccc2[nH]c(=O)c3ccccc3c2c1`, which inhibition is on record?
**A.** -19.5% and -21.6% and -39.4%

**Q.** With `CC1OC(n2cc(F)c(=O)[nH]c2=O)C(O)C1O` (stereo not drawn) as the compound, how does the inhibition read?
**A.** -40.7%

**Q.** For `Nc1ccn(C2OC(CO)C(O)C2(F)F)c(=O)n1` (stereo not drawn), which inhibition is on record?
**A.** -8.25% and -29.3% and -2.14%

**Q.** Which inhibition does the source give for `Cc1cn(C2CC(N=[N+]=[N-])C(CO)O2)c(=O)[nH]c1=O` (stereo not drawn) here?
**A.** -10.5% and -37.1%

**Q.** For `CC(C=CC(=O)NO)=CC(C)C(=O)c1ccc(N(C)C)cc1` (stereo not drawn), which inhibition is on record?
**A.** -20.9%

**Q.** With `NC(=S)NN=Cc1ncccc1N` as the compound, how does the inhibition read?
**A.** -23%

**Q.** With `CC(C)(C#N)c1ccc(N2C(=O)OCc3cnc4ccc(-c5cnc6ccccc6c5)cc4c32)cc1` as the compound, how does the inhibition read?
**A.** -17%

**Q.** For `CC1CN(c2c(F)c(N)c3c(=O)c(C(=O)O)cn(C4CC4)c3c2F)CC(C)N1` (stereo not drawn), which inhibition is on record?
**A.** -31.5%

**Q.** For `CCCCN(Cc1ccc(C(=O)NO)cc1)C(=O)Nc1ccccc1`, which inhibition is on record?
**A.** 4.04% and -3.84%

**Q.** With `O=c1[nH]cnc2c1ncn2C1OC(CO)C(O)C1O` (stereo not drawn) as the compound, how does the inhibition read?
**A.** -37.9% and -36.7%

**Q.** For `Cc1cc(C=CC#N)cc(C)c1Nc1ccnc(Nc2ccc(C#N)cc2)n1`, which inhibition is on record?
**A.** -21.8%

**Q.** With `CC(Oc1cc(-c2cnn(C3CCNCC3)c2)cnc1N)c1c(Cl)ccc(F)c1Cl` (stereo not drawn) as the compound, how does the inhibition read?
**A.** -3.96%

**Q.** With `O=C(O)c1cc2cccc([N+](=O)[O-])c2[nH]1` as the compound, how does the inhibition read?
**A.** -31.7%

**Q.** For `O=c1[nH]c(=O)n(C2CC(O)C(CO)O2)cc1I` (stereo not drawn), which inhibition is on record?
**A.** -21.4%
